# HT1080-NT tox = kills 2HG-producing HT-1080-NT fibrosarcoma cells; HT-1080-NT fibrosarcoma viability, CellTiter-Glo ATP luminescence, 48 h; Potency, µM (top dose mostly 46.1 µM), usual class: cytotoxic; 360,000 tested, 1.6% active; AID 686970;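 further: NT is the 2HG producing partner of a matched IDH1 knockdown line; nearly all actives have a fitted effect of over 55% in size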
#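 Viability of the 2HG-overproducing fibrosarcoma line after 48 hours of compound exposure at 37 degrees C was determined by luminescence with CellTiter-Glo, and concentration-effect curves were then fitted and categorized.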
# TGFb inhibitor = TGF-b pathway inhibition | 410,000 tested, 1.2% active | HepG2 CAGA-GFP TGF-b/SMAD3 reporter, GFP fluorescence, 18 h; TGF-beta stimulated, 500 pg/mL final | AID 588855 | Potency, µM (titrated, usually from 46.1 µM), hits mostly inhibitors; further: nearly all actives have a fitted effect of over 65% in size
#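 Read-out: total well GFP (ex488/em500-530) summed from mean per-cell fluorescence. Cells: HEPG2 CAGA-GFP, 1% FBS DMEM, 18 h at 37 degrees C with 500 pg/mL final TGF-beta. Unstimulated wells served as the full-inhibition control; stimulated DMSO wells = 0%.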
# Giardia killer = Giardia lamblia killing; Giardia lamblia trophozoite viability; activity change, % at 7.66 µM, hits read low; 340,000 tested, 0.15% active; AID 540267; in the data active means activity change below about -80%; inconclusive means between about -30% and that limit;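 further: parasites exposed to compound for two days anaerobically before the ATP read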
#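 Media and compound were dispensed first, then trophozoites at 100 cells/well; plates sat 48 hrs at 37 deg C without oxygen before ATP luminescence reagent was added and read after 15-30 min at room temperature.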
# HepG2 viability = kills HepG2 cells in TGF-b inhibitor counter-screen. HepG2 CAGA-GFP viability, ATP luminescence, 18 h. Potency, µM (doses to about 46.1 µM), hits mostly cytotoxic. 410,000 tested, 0.76% active
#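 CellTiter-Glo luminescence gave cytotoxicity after 18 hours at 37 degrees C. The cells were HepG2 CAGA-GFP in 1% FBS DMEM, stimulated with 500 pg/mL TGF-beta after compound addition. %Activity was normalised to no-cell wells (complete cell-killing) and DMSO (no toxicity), and curves were fitted and classified.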
# HT1080 IDH1KD tx = toxicity to HT-1080 IDH1 knockdown cells (counter line) | 360,000 tested, 2% active | HT-1080 IDH1 knockdown viability, ATP luminescence, 48 h | AID 686971 | Potency, µM (titrated, usually from 46.1 µM), most hits filed as cytotoxic
#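 Viability of IDH1-knockdown HT-1080 fibrosarcoma cells was assessed by CellTiter-Glo after 48 h at 37 °C with titrated compound; concentration-effect curves were classified by fit quality and response size.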
# IL1B secr inh = inflammasome signaling inhibition, IL-1 beta readout; AID 743279; activity change, % at 57.5 µM; THP-1 LPS/ATP IL-1B secretion, AlphaLISA, 16 h; stronger effect = lower value; 360,000 tested, 4.7% active; in the data active means activity change below about -50%; inconclusive means mostly about -30% to -49%
#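 THP-1 cells pretreated 1 hr with compounds (up to 57.5 uM final), then stimulated with LPS (250 ng/mL final) plus ATP (1.25 mM final); secreted IL-1B measured by AlphaLISA after 16 hr, decreased signal indicating inhibition.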
# Hits are given with their value; . = inactive; ? = inconclusive; / = not tested or not shown; ! = not confirmed by another sample. The list is not random: actives were taken first. Their share in the collection is about 6.5%. Unless noted, the call rests on the fitted dose curve; in most records, active means well fitted curve in the direction sought with a large enough effect; inconclusive means small, poorly fitted or top-dose-only effect, or another doubt; inactive means no such curve, though single readings can be large; an effect the other way counts as inactive or inconclusive.
SMILES,HT1080-NT tox,TGFb inhibitor,Giardia killer,HepG2 viability,HT1080 IDH1KD tx,IL1B secr inh
Oc1ccc(Cl)cc1Sc1cc(Cl)ccc1O,21µM,8.9µM,.,.,21µM,-101
C=CCN1C(=O)/C(=C/c2ccc(Br)s2)C(=O)NC1=S,.,?,.,.,.,-99
CC[C@H]1CN2CCC1C[C@@H]2[C@H](O)c1ccnc2ccc(OC)cc12 (some centres undefined),.,.,.,.,.,.
Fc1ccc2c(c1)nnn2C1CCN(Cc2nnnn2CCc2ccccc2)CC1,.,.,.,.,.,.
Cc1ccc(-n2cc(CNC(C)Cc3cnccn3)c(-c3cccc(C)c3)n2)cc1 (centres undefined),?,?,.,.,?,-76
Oc1ccc(Cl)cc1,.,.,.,.,.,.
CCOC(=O)[C@]12Cc3cc(OC)ccc3[C@H]1N(CC(=O)OC)C(=O)c1ccccc12,.,/,/,/,.,.
CN(C)CCCN1c2ccccc2Sc2ccc(Cl)cc21,15µM!,?,.,18µM!,?,.
COc1ccc(/C=C2\C(=O)NC(=S)N(C)C2=O)cc1C,.,.,.,.,.,.
Cc1ccc(NC(=O)c2snnc2C)cc1Cl,.,.,.,.,.,.
CN1C(=O)/C(=C/c2ccc(Cl)s2)C(=O)NC1=S,?,.,.,.,?,-97
CCOC(=O)[C@]12Cc3cc(C)ccc3[C@H]1N(CCC(=O)OC)C(=O)c1ccccc12,16µM,/,/,/,13µM,-113
CCCCCNC(=O)C(c1ccncc1)n1c(=O)c(-c2cc3ccccc3[nH]2)nc2ccccc21 (centres undefined),?,/,/,/,16µM,?
CC=CC(C)=CC(C)C(=O)CC(O)CC1CC(=O)NC(=O)C1 (centres undefined),.,.,/,.,.,.
O=C1NCN(c2ccccc2)C12CCN(C(c1ccnc3ccccc13)c1nnnn1C1CCCC1)CC2 (centres undefined),.,.,/,.,.,.
CCOC(=O)CC(NC(=O)C(Cc1ccc(N(CCCl)CCCl)cc1)NC(C)=O)C(=O)OCC (centres undefined),?,?,.,.,?,-79
OC(c1cccc(Cl)c1)(c1cccc(Cl)c1)C1CN2CCC1CC2 (centres undefined),23µM,?,.,.,18µM,-73
COc1ccc(O)c(CN2CCCC(C(=O)c3ccccc3SC)C2)c1 (centres undefined),.,.,.,.,?,.
CCOC(=O)[C@]12Cc3cc(OC)ccc3[C@H]1N(CC(=O)OC)C(=O)c1cc(OC)ccc12,?,/,/,/,?,-57
CC[C@@H](C(=O)[C@@H](C)[C@@H](O)[C@H](C)[C@@H]1O[C@@H]([C@@H](CC)C(=O)O)CC[C@@H]1C)[C@H]1O[C@]2(C=C[C@@H](O)[C@]3(CC[C@@](C)([C@H]4CC[C@](O)(CC)[C@H](C)O4)O3)O2)[C@H](C)C[C@@H]1C,0.52µM,?,.,.,2.9µM,-111
O=C(CCCCCCCCCCC(=O)NCc1cccnc1)NCc1cccnc1,?,.,.,.,4.6µM,.
CN1CCN(Cc2ccccc2Sc2ccccc2)CC1,.,.,.,.,.,-80
CC(C)(C)n1cccc1/C=C1\C(=O)NC(=O)N(c2ccccc2)C1=O,.,.,.,.,.,.
COC(=O)C1=C(c2ccc(C(C)=O)cc2)C[C@@H]2CC[C@H]1N2C(=O)N1CCCC1,.,.,.,.,.,.
CC[C@H](C)[C@@H]1NC(=O)CNC(=O)c2csc(n2)[C@H](C(C)(C)O)OC(=O)C(C)(C)[C@H](CCCC(C)(Cl)Cl)OC(=O)c2csc1n2,2.1µM,?,/,.,0.073µM,.
SMILES,HT1080-NT tox,TGFb inhibitor,Giardia killer,HepG2 viability,HT1080 IDH1KD tx,IL1B secr inh
Oc1ccc2c3c1O[C@H]1c4[nH]c5ccccc5c4C[C@@]4(O)[C@@H](C2)N(CC2CC2)CC[C@]314,?,.,.,.,?,-61
CCOC(=O)[C@]12Cc3cc(Cl)ccc3[C@H]1N(Cc1ccccc1)C(=O)c1ccccc12,.,?,?,.,.,.
CCOc1ccccc1-n1c(O)c(C=NCc2ccc3c(c2)OCO3)c(=O)[nH]c1=O,.,.,.,.,.,.
O=C(NCc1cccnc1)Nc1ccccc1Cl,.,.,.,.,.,.
COC(=O)C1=C(C(=O)OC)SC2(S1)C(C(=O)OC)=C(C(=O)OC)Sc1c2ssc1=O,5.2µM,?,.,.,1.2µM,-95
CCCCCN1C(=O)c2ccccc2[C@@]2(C(=O)OCC)Cc3cc(Cl)ccc3[C@@H]12,?,/,/,/,?,-50
Cn1c(=O)oc2cc(S(=O)(=O)N3CCCC(C(=O)N4CCN(c5ccc(Cl)cc5)CC4)C3)ccc21 (centres undefined),/,?,/,.,/,/
CCOC(=O)C1(CCOc2ccccc2)CCN(Cc2ccccc2OC)CC1,?,?,.,.,.,?
C=CCn1c(O)c(C(CC)=NCc2cc(OC)cc(OC)c2)c(=O)[nH]c1=O,23µM,.,.,.,23µM,.
CN1CCN(c2cc(N3CCCCCC3)c(F)cc2[N+](=O)[O-])CC1,.,.,.,.,.,-56
COC(=O)Nc1nc2ccccc2[nH]1,?,.,.,.,?,.
CCOc1ccc(Cl)cc1CNCCc1ccc(F)cc1,?,.,.,.,.,-57
COc1ccc(OC)c(N=Cc2c(O)[nH]c(=O)[nH]c2=O)c1,.,?,.,.,.,.
CCN(CC)c1ccc(CNCCc2ccccc2F)cc1,16µM,.,.,.,18µM,-92
COc1ccc(C(c2nnnn2-c2ccc3c(c2)OCCO3)N2CCC3(CC2)C(=O)NCN3c2ccccc2)cc1 (centres undefined),.,?,/,.,?,.
CCOC(=O)[C@]12Cc3cc(C)ccc3[C@H]1N(Cc1ccccc1)C(=O)c1cc(OC)ccc12,?,/,/,/,21µM,-96
Cc1ccc(S(=O)(=O)c2nc(-c3ccccc3Cl)oc2N(C)C2CCN(C)CC2)cc1,?,?,.,11µM,?,.
CC(=O)NC(Cc1ccc(N(CCCl)CCCl)cc1)C(=O)NC(C(=O)O)C(C)C (centres undefined),.,.,.,.,.,.
Fc1ccccc1CCNCc1cccc2ccccc12,?,?,.,.,?,.

# Source: PubChem BioAssay
